Measurements as given in PubChem BioAssay (NCI).
Compounds without any hit were thinned out: in the full panel of roughly 83,000, 20% have a hit.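 Compound tested at a single concentration for 48 hours in 96-well plates; a percent growth value below 10 was scored as active.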 Values without a mark were called inactive. Calls of active or inactive are those of the source.

Columns and labels:
Experiment in all cases: NCI-60 one-dose screen, 48 h (100 = growth as untreated, 0 = no growth, -100 = all killed)
Details in all cases: 10 µM unless noted
DU-145 prostate = tested on: DU-145 prostate
K-562 leukemia = tested on: K-562 leukemia
MALME-3M melanoma = tested on: MALME-3M melanoma
MDA-MB-231 breast = tested on: MDA-MB-231 breast
RXF 393 renal = tested on: RXF 393 renal
SF-268 CNS = tested on: SF-268 CNS
SF-295 CNS = tested on: SF-295 CNS
SF-539 CNS = tested on: SF-539 CNS
UACC-257 melanoma = tested on: UACC-257 melanoma
M14 melanoma = tested on: M14 melanoma

Structure (SMILES)	growth (DU-145 prostate)	growth (K-562 leukemia)	growth (MALME-3M melanoma)	growth (MDA-MB-231 breast)	growth (RXF 393 renal)	growth (SF-268 CNS)	growth (SF-295 CNS)	growth (SF-539 CNS)	growth (UACC-257 melanoma)	growth (M14 melanoma)
C=C1C(=O)O[C@H]2[C@H]1CC/C(CNC(=O)/C=C/c1ccccc1)=C\CC[C@@]1(C)O[C@@H]21	-34.3% (active)	1.51% (active)	-50.1% (active)	-15.2% (active)	-90.2% (active)	48.1%	62.3%	-63.8% (active)	-55.1% (active)	-63.2% (active)
COc1cc2nc(-c3ccc(Cl)cc3)cc(OCCCN3CCC(O)CC3)c2cc1OC	38.5%	13.9%	64%	26.1%	46.3%	54.8%	-10.5% (active)	54.3%	8.39% (active)	-48% (active)
O=C(NCCNc1nccc(-c2c(-c3cccc(F)c3)nc3sccn23)n1)c1ccc(Cl)cc1	71%	54.4%	34.9%	65.5%	72.9%	67.9%	73.8%	90%	76%	38.8%
COC(=O)N[C@H]1CCc2c(Cl)c(OC)c(OC)c(OC)c2-c2ccc(SC)c(=O)cc21	-11.1% (active)	7.05% (active)	36.8%	-2.11% (active)	20.3%	20.2%	12%	-0.571% (active)	68.3%	0.0864% (active)
O=C(/C=C/c1ccc(Cl)cc1)c1ccc(NC(=O)N2CCN(c3cc4c(cc3F)c(=O)c(C(=O)O)cn4C3CC3)CC2)cc1	98.5%	65%	103%	93%	97.9%	89.3%	108%	81.7%	105%	104%
O=C(Nc1ccccc1)Nc1ccc2cc3ccc(NC(=O)Nc4ccccc4)cc3nc2c1	39.2%	1.08% (active)	-9.29% (active)	-51.4% (active)	28.5%	-22.4% (active)	17.8%	-56% (active)	104%	47.2%
Cn1ccc2c1CC1CN(Cc3ccco3)C(=O)C1C2C(=O)O (stereo not given)	89.2%	97.4%	98.5%	97.1%	111%	92.6%	100%	96.3%	97%	103%
COc1ccc(-c2[nH][nH]c(=O)c2-c2nc3ccccc3s2)cc1	108%	98.2%	110%	104%	109%	101%	107%	108%	106%	107%
Oc1ccc(C(c2ccc(O)cc2)c2ccc(Br)cn2)cc1	47.4%	73.5%	99.3%	83%	-22% (active)	104%	-17.1% (active)	84.9%	91.3%	78.8%
O=S(=O)(NCCNc1nccc(-c2c(-c3cccc(O)c3)nc3occn23)n1)c1ccc(C(F)(F)F)cc1	108%	97.2%	7.76% (active)	90.7%	101%	97.3%	107%	114%	61.1%	38.9%
CCN(CC)CCn1c(=O)c2cc(OC)c(OC)cc2c2ccc3cc4c(cc3c21)OCO4	24.1%	33.4%	17.2%	54.8%	8.86% (active)	35.6%	24.5%	-7.07% (active)	41.3%	10.6%
NC(=NCc1ccccc1)C(N=Nc1ccccc1)C(=O)NCc1ccccc1 (stereo not given)	94.4%	25.2%	133%	68.3%	72.6%	53.5%	53.9%	50.3%	95.4%	82.9%
COC(=O)C1=C(C(=O)ON)[C@@H]2C=C[C@@]1([C@@H](Cc1ccccc1)Nc1ccccc1)O2	80%	-9.92% (active)	-68.8% (active)	106%	91.1%	93.9%	105%	93.8%	94.8%	95.3%
